GLD-1 RNA inh – GLD-1/TGE RNA complex disruptors, primary screen, biochemical, fluorescence polarization; 0.44% of 320,000 active; purified GLD-1 + fluorescein TGE RNA; Female germline-specific tumor suppressor gld-1 (Caenorhabditis elegans), Q17339; inhibition, % at 5.96 µM; AID 2280, 2010;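 active = percent inhibition above a per-plate cutoff, the plate mean of test compounds plus 3 SD, cut at about 30% in these data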;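 note: 0% = DMSO wells with GLD-1 and probe and 100% = wells lacking GLD-1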
LANA-H2A inh – blockers of LANA interaction with H2A/H2B – biochemical, FP readout, HTS, primary screen. Protein LANA1 (Human herpesvirus 8 type P (isolate GK18)), Q9QR71. cell-free LANA-H2A/H2B peptide, fluorescence polarization. inhibition, % (test concentration not listed). 0.6% of 320,000 active. AID 2629, 2010; in the data active = inhibition mostly above about 10%, no sharp cut-off; inactive = mostly below about 6.7%
Target sequence (Q9QR71 whole entry, looked up): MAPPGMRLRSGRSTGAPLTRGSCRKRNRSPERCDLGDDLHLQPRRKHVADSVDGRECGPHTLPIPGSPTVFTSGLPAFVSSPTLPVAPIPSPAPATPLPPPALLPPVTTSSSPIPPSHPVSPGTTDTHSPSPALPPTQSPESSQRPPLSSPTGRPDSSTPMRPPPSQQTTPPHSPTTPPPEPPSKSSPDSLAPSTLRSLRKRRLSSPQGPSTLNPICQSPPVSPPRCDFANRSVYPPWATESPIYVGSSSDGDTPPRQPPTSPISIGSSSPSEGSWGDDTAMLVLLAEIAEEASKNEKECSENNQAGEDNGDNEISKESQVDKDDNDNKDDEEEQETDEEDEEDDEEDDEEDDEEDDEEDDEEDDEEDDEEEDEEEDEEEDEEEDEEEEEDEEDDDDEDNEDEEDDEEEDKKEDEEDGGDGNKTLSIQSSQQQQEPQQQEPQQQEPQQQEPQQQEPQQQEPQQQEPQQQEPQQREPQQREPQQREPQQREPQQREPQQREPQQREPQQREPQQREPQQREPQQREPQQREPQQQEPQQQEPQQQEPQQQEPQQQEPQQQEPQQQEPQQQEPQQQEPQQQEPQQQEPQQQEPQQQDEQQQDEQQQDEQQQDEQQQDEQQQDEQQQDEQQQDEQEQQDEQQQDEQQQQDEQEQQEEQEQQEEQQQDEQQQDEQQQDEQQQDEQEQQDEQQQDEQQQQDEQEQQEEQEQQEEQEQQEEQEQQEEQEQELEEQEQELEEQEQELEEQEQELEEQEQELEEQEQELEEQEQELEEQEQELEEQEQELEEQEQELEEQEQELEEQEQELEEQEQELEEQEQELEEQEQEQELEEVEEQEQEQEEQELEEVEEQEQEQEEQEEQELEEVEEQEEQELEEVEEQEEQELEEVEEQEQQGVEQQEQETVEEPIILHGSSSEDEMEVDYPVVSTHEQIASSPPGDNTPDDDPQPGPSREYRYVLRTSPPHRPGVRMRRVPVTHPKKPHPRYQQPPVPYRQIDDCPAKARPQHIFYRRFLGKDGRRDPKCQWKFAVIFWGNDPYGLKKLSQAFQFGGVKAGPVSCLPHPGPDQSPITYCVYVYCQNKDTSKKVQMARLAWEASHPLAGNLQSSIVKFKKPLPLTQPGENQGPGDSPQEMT
EBV gp42 inh – Epstein-Barr virus gp42 inhibitors, primary screen, biochemical, uHTS, fluorescence polarization; Glycoprotein 42 (Epstein-Barr virus (strain AG876)), Q1HVG2; inhibition, % (tested at 21.74 µM); Fluorescence polarization binding assay, mP read-out; 0.42% of 220,000 active; in the data active = inhibition above about 50%
E coli Lon inh – inhibitors of E. coli Lon protease, primary screen, biochemical, fluorescence polarization. P0A9M0. purified E. coli Lon protease. inhibition, % at 7.94 µM. 0.42% of 360,000 active. AID 602123, 2011; in the data active = inhibition above about 13%, passing the limit was not always enough;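 note: 0% = enzyme with probe and DMSO and 100% = no enzyme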
C-LANA FP – inhibitors of KSHV C-LANA binding to DNA, primary screen, biochemical, fluorescence polarization, FAM-LBS DNA, MBP-C-LANA, single point; Kaposi's sarcoma herpesvirus LANA C-terminal domain (residues 932-1162) DNA binding; inhibition, % at 9 µM; 0.078% of 340,000 active; AID 504423, 2011;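 active = highest replicate inhibition at or above 60% at 9 µM, even if other replicates fall short; inactive = all replicates below 60% inhibition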;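 note: 0% = neutral control wells and 100% = 4 µM acridine orange control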
Keap1 Nrf2 FP – Keap1-Nrf2 protein-protein interaction inhibitors, primary screen, biochemical, fluorescence polarization, single point; 0.15% of 340,000 active; inhibition, % at 9.4 µM; Keap1 Kelch-Nrf2 peptide fluorescence polarization, 1536-well; Kelch-like ECH-associated protein 1 (Homo sapiens), Q14145; in the data active = inhibition above about 12%;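 note: human Keap1 Kelch domain with fluorescein labeled Nrf2 9mer peptide probe; 0% = neutral control wells and 100% = peptide positive control; higher means more block of Keap1 binding to Nrf2 peptide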
Keap1 Kelch bind – Keap1 Kelch domain binders by thermal stabilisation, dose response, biophysical, thermal shift, RT-PCR instrument, cherry-pick; max delta Tm, degrees C; delta Tm; active compounds read high; 8% of 400 active; shares compounds with Keap1 Nrf2 FP; in the data active = max delta Tm above about 0.48 degrees C
Sypro dye melt – Sypro Orange dye melt without protein, dose response, artefact control for Keap1-Nrf2 interaction inhibitor project, biochemical, thermal shift counterscreen, cherry-pick | shares compounds with Keap1 Nrf2 FP | Sypro Orange dye-only thermal melt, no protein, delta Tm; top dose 26 µM | delta Tm, degrees C (test concentration not listed) | 140 tested, under 10 active;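 active = at highest dose tested, delta Tm positive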
Numbers without * were called inactive; / = no result given. Shown are actives, neighbours in structure and some others; about 1.5% of the full set was active somewhere.

SMILES | GLD-1 RNA inh | LANA-H2A inh | EBV gp42 inh | E coli Lon inh | C-LANA FP | Keap1 Nrf2 FP | Keap1 Kelch bind | others
CN(Cc1cccs1)C(=O)c1ccc(Cl)c(S(=O)(=O)N2CCCCCC2)c1 | 4.0 | -0.1 | / | 14.4 | -1.5 | -5.7 | /
CC(C)(C)N=C1NN=C(c2cc3ccccc3o2)CS1 | 9.1 | -452.2 | -40.9 | 1.0 | 0.9 | -5.1 | /
CCOCCCn1c(=NC(=O)c2cccs2)c(C#N)cc2c(=O)n3ccccc3nc21 | 54.6* | 35.0* | 36.3 | 0.2 | 30.4 | 22.6* | -0.12
C=CCOc1ccc(C=NNc2ccc(S(=O)(=O)Nc3ccccc3C(=O)O)cc2[N+](=O)[O-])cc1OC | 10.9 | 0.1 | / | 5.3 | 14.1 | 12.8* | 0.91*
Cc1ccccc1OCCC(=O)Nc1cc(S(=O)(=O)N2CCCCC2)ccc1N1CCN(C)CC1 | / | / | / | -5.9 | 28.2 | 54.1* | 0.02
CCO[C@@H]1OC(C(=O)N2CCN(Cc3ccccc3)CC2)=C[C@H](C2CC2)[C@H]1CCCO | 1.5 | -2.0 | -5.7 | -7.9 | -2.6 | -2.5 | /
COc1ccc(F)cc1C(=O)C1CCCN(Cc2c(C)n(C)n(-c3ccccc3)c2=O)C1 (stereo unspecified) | 4.7 | 0.3 | -15.0 | -3.6 | -0.6 | 0.6 | /
Cc1cc(C)c2c(SC(C)C)nc(N)nc2n1 | -6.2 | 6.1 | -3.8 | -5.5 | 14.5 | 22.8* | -0.18
CNC(=O)C1CC(=O)N(c2ccc(OCC(=O)Nc3ccc(F)cc3)cc2)C1 (stereo unspecified) | / | / | / | -2.9 | 14.6 | 29.9* | -0.09 | Sypro dye melt=-26.1
N/C(Cc1cccc2ccccc12)=N\O | 5.0 | -1.6 | -6.1 | 10.4 | / | 16.6* | -0.14 | Sypro dye melt=-21.6
COC(=O)COc1ccc2c(c1)O/C(=C\c1ccco1)C2=O | -3.9 | 3.4 | / | -15.5 | 6.4 | -8.1 | /
CC(=O)Nc1ccc2c(c1)N(C(=O)CN(C)C)c1ccccc1CC2 | 7.1 | -5.1 | -5.3 | 4.2 | 26.7 | 122.9* | -0.18
OCCNc1nc(Nc2ccccc2)nc2ccccc12 | 1.5 | -2.6 | 0.6 | -1.0 | -1.9 | 3.1 | /
O=C1Nc2ccccc2C1=O | 5.8 | -5.1 | / | -3.8 | -0.8 | -3.4 | /
O=C(Nc1ccccc1)c1cc2ccccc2s1 | / | / | / | -7.1 | 1.0 | -0.4 | /
C=C(C)Cn1c(C2CC(=O)N(Cc3ccccc3)C2)nc2ccccc21 (stereo unspecified) | -0.1 | 4.2 | / | -6.7 | -2.3 | -4.2 | /
COc1ccc(OC(F)(F)F)cc1CC1(C)C(=O)Nc2ccc(-c3ccsc3)cc21 (stereo unspecified) | / | / | / | -1.8 | / | / | /
O=C(Nc1ccccc1C(=O)N1CCCCCC1)c1ccc(F)cc1 | 4.3 | -1.3 | / | -0.1 | 20.9 | 35.1* | -0.16 | Sypro dye melt=-27
O=C(NCC(=O)N1CCN(S(=O)(=O)c2ccc3c(c2)OCCO3)CC1)c1ccccc1Cl | 6.5 | 2.8 | / | -1.1 | -0.8 | 1.7 | /
O=C1c2cccc3c(N4CCCCC4)ccc(c23)C(=O)N1c1ccccc1O | 21.9 | 0.8 | 40.1 | -59.2 | 41.5 | 15.9* | -0.13
O=C(CSc1nnnn1C1CCCC1)N1CCCc2ccccc21 | 3.7 | 0.1 | -0.2 | -4.8 | -1.4 | -3.6 | /
CN1/C(=C\C=C(C#N)C#N)C(C)(C)c2ccccc21 | -37.9 | 45.1* | -62.3 | -23.0 | 164.9 | 44.8* | 0
COCCCN1C(=O)c2ccc(C(=O)Nc3ccc(C)cc3C)cc2C1=O | -2.9 | -7.7 | / | 6.3 | 1.8 | 39.1* | -0.14
CN1/C(=C\C=C(/C#N)C(=O)Nc2ccc(Cl)cc2)C(C)(C)c2ccccc21 | -22.4 | -5.5 | 5.8 | -87.7 | 32.6 | 14.0* | -0.06
CCN(CC)CCOC(=O)C1(c2ccc(OC)c(OC)c2)CCCC1 | -4.6 | -2.0 | -18.3 | 9.8 | -1.3 | 0.5 | /
SMILES | GLD-1 RNA inh | LANA-H2A inh | EBV gp42 inh | E coli Lon inh | C-LANA FP | Keap1 Nrf2 FP | Keap1 Kelch bind | others
CC(=O)Nc1c(NC(C)(C)C)c2ccccc2oc1=O | 3.7 | -0.9 | 4.7 | 0.2 | -1.5 | 4.3 | /
COc1ccc(-n2c(=O)/c(=C\c3cccs3)s/c2=C(/C#N)C(=O)NCCN2CCOCC2)cc1 | -5.2 | 2.7 | -69.2 | -88.1 | 2.6 | -7.4 | /
CC(=O)Nc1c(N)c2ccccc2oc1=O | 0.1 | 3.5 | -5.6 | -5.7 | 5.0 | 14.0* | -0.16 | Sypro dye melt=-25.7
O=C(NCCOc1ccccc1)C1CCC(=O)N(C2CCCCCC2)C1 (stereo unspecified) | 2.1 | -28.3 | / | 1.1 | 0.4 | -3.5 | /
COc1cccc(NC(=O)Nc2ccc3c(c2)CCC3)c1 | 1.9 | -13.8 | / | -0.2 | -1.2 | -4.8 | /
N=c1c(S(=O)(=O)c2ccccc2)cc2c(=O)n3ccccc3nc2n1C1CCCC1 | -6.5 | 6.1 | / | 6.8 | 1.1 | -0.4 | /
C=CCn1c(=O)/c(=C\c2ccsc2)s/c1=C(/C#N)C(=O)NCCN1CCOCC1 | -0.7 | 5.6 | -17.6 | -6.1 | 21.4 | 16.1* | -0.17 | Sypro dye melt=-22.5
CCCCNC(=S)Nc1ccc(OC)nc1 | 49.5* | -0.3 | 24.6 | 5.9 | 16.1 | 12.1* | -0.14
COc1cc(Cl)c(C)cc1NCC(=O)Nc1cccc(S(=O)(=O)N2CCCC2)c1 | 7.1 | 2.9 | / | 0.3 | 15.3 | 28.0* | -0.1 | Sypro dye melt=-27.4
COc1ccc(-c2coc3c(C(=O)NCc4ccc(OC)c(OC)c4)cccc23)c(C)c1 | / | / | / | 7.3 | / | / | /
COC(=O)c1cc(COC(=O)c2nc3nc(C)cc(C)n3n2)oc1C | -1.9 | -5.4 | -2.5 | -2.8 | -0.7 | 4.1 | /
O=C(CSc1nc2ccccc2c(=O)n1CCCN1CCOCC1)Nc1ccccc1OC(F)F | 5.7 | -6.2 | / | 4.1 | 12.1 | 18.7* | -0.14 | Sypro dye melt=-22.8
COc1cc(NC(=O)c2ccccn2)cc(OC)c1OC | 2.8 | -3.5 | 5.0 | 4.0 | -0.4 | -4.5 | /
O=C1N=c2ccc(Br)cc2=C1c1sc(=S)n(NS(=O)(=O)c2ccccc2)c1O | 7.3 | 0.8 | 17.5 | 3.1 | 0.3 | 52.7* | 2.67* | Sypro dye melt=-26.4
COc1ccc2nc3ccccc3nc2c1NC(=O)c1ccccc1Cl | 5.8 | -1.8 | -10.6 | -10.1 | 9.4 | 15.6* | 0.07
O=C(NCc1ccc(Cl)cc1)c1cc(=O)[nH]c2ccccc12 | 0.5 | 0.1 | / | -0.4 | 2.0 | 59.0* | -0.15
CCN(CC)CCOCCn1c(C)ccc1C | / | / | / | 6.9 | 3.3 | -1.0 | /
Cc1ccc(S(=O)(=O)N(C)Cc2ccc(C(=O)NN=C3C4CC5CC(C4)CC3C5)cc2)cc1 | 2.5 | 12.0 | -2.3 | 0.2 | -2.4 | -4.9 | /

Bioassay records: PubChem BioAssay, several laboratories
